# For some of these results: Entries with a potency or affinity are not part of this list.
# Legend:
# Design in all cases: scale not given: direction of the effect not stated beside the values
# [1] = molecular target: Protein translocase subunit SecA (Escherichia coli (strain K12)) (UniProt P10408); assay: Assay to Identify E. coli SecA ATPase Inhibitors; format: functional; conditions: 30 µM
# [2] = molecular target: T1, Ubiquitin-activating enzyme e1, putative (Leishmania donovani (strain BPK282A1)) (UniProt E9BSI1); assay: Leishmania donovani Ubiquitin Activating Enzyme (LdE1); format: functional; conditions: 30 µM
# T1 sequence (whole entry): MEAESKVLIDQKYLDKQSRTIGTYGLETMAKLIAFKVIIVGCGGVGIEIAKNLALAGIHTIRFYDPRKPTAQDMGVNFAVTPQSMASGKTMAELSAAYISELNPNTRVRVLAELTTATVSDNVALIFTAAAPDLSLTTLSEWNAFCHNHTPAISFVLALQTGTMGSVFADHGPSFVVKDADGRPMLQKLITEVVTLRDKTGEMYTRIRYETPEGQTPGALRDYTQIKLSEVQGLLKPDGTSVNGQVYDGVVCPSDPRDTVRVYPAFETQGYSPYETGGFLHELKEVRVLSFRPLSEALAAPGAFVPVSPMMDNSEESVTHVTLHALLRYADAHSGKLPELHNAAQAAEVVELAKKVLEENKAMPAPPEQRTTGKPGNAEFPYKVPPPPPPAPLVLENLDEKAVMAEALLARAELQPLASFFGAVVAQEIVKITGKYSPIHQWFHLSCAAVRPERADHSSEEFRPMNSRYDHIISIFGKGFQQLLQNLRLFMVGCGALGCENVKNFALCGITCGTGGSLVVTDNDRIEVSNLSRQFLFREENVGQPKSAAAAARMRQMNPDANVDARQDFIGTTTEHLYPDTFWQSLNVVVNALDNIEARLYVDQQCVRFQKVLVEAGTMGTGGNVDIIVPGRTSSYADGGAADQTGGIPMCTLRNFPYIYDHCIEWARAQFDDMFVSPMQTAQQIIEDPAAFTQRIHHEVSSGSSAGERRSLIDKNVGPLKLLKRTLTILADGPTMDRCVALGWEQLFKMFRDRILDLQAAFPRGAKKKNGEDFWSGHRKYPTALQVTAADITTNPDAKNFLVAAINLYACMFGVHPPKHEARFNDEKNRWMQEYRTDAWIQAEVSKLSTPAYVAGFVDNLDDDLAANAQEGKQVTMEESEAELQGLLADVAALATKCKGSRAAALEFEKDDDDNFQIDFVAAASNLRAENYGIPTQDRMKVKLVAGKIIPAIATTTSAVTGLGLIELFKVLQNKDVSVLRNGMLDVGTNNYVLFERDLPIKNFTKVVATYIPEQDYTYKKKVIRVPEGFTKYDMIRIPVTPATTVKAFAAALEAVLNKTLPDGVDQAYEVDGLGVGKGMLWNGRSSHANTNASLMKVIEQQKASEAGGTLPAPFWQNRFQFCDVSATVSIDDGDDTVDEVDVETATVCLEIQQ
# [3] = molecular target: AMP-activated protein kinase, AMPK (Homo sapiens) (UniProt P54646+O43741+P54619+Q9UGJ0+Q9Y478+Q13131+Q9UGI9); assay: AMP-dependent Kinase enzyme assay. An in vitro enzyme assay that detects ADP turnover that is directly proportional to AMPK activity. This uses naive AMPK that is activated during the assay with MK-8722; format: functional; conditions: 30 µM
# [4] = molecular target: Sialic acid-binding Ig-like lectin 9 (Homo sapiens) (UniProt Q9Y336); assay: Hs-Siglec9 ALPHAscreen SOP 20170721; conditions: 10 µM
# Sialic acid-binding Ig-like lectin 9 (Homo sapiens), sequence (Q9Y336 whole entry): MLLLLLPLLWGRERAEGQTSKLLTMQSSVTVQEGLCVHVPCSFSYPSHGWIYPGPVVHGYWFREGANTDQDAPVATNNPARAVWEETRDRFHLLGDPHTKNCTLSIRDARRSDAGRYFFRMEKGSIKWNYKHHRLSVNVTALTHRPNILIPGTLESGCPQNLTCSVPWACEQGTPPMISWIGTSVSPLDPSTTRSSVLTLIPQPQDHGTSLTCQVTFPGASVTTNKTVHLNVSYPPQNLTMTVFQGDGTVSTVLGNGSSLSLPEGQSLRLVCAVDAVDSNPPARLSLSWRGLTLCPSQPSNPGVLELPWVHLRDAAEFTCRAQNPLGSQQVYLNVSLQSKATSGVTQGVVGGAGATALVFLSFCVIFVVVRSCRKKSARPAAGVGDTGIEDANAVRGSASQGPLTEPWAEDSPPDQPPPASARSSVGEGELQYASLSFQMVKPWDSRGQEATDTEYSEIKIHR
# Trypanosoma cruzi = assay: Trypanosoma cruzi phosphomannomutase and mannose-1-phosphate guanylyltransferase assay; format: functional; conditions: 10 µM
# [5] = molecular target: T2, Arginase-2, mitochondrial (Homo sapiens) (UniProt P78540); assay: in vitro enzyme assay to detect the production of urea directly proportional to the activity of Arginase II; format: functional; conditions: 33.3 µM; also: in the data most compounds retested in dose-response had high values
# T2 sequence (whole entry): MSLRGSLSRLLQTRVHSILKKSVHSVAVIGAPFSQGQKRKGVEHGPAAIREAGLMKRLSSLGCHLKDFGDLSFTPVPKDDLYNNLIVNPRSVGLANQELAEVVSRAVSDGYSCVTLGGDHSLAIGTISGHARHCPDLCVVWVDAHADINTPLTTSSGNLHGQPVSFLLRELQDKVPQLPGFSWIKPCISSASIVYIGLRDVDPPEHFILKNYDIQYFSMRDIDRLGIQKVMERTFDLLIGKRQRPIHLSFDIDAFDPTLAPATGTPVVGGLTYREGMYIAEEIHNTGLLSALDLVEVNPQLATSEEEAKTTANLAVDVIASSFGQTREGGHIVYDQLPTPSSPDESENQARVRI
# [6] = molecular target: T3, Proteasome subunit beta (Trypanosoma cruzi) (UniProt O96673); assay: Trypanosoma cruzi proteasome chymotrypsin-like activity (TcProtChymo) assay.; also: in the data most compounds retested in dose-response had high values; format: functional; conditions: 9.37 µM
# T3 sequence (whole entry): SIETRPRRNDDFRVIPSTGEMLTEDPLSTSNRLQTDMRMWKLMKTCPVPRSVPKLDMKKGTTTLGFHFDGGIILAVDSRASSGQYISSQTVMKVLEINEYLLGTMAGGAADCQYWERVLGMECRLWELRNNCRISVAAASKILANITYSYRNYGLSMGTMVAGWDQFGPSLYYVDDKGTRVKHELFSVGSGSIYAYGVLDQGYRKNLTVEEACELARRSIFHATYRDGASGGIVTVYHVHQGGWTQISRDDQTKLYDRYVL
# Homo sapiens = species on record: Homo sapiens; assay: To identify inhibition of the IFN signalling (Jak-Stat) pathway via expression of an eGFP reporter gene under the control of an IFN-stimulated response element (ISRE) containing MxA promoter.; format: functional; conditions: 30 µM
# [7] = molecular target: T4, Tyrosyl-tRNA synthetase, putative (Trypanosoma cruzi (strain CL Brener)) (UniProt Q4DSP6); assay: Trypanosoma cruzi tyrosyl tRNA synthetase (TcYRS) _High Tyrosine SOP; format: functional; conditions: 30 µM; also: in the data most compounds retested in dose-response had high values
# T4 sequence (whole entry): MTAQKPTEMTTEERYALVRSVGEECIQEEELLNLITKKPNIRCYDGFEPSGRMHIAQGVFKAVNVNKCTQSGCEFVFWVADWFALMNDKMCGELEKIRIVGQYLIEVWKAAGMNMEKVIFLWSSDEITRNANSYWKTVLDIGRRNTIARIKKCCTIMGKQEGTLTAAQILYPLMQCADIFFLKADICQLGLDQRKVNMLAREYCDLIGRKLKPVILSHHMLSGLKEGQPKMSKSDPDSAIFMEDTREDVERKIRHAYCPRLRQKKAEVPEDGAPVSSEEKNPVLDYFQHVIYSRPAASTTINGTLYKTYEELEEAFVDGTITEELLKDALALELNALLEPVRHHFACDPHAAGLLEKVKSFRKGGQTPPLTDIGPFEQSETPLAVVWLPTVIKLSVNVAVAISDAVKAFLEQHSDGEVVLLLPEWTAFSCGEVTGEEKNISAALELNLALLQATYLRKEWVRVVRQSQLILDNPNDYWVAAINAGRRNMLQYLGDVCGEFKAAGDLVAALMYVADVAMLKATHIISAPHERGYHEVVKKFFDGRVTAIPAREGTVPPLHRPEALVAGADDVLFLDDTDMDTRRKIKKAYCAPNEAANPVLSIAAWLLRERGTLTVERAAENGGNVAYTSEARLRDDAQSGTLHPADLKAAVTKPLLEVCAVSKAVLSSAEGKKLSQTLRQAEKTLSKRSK
# [8] = molecular target: T4, Tyrosyl-tRNA synthetase, putative (Trypanosoma cruzi (strain CL Brener)); assay: Trypanosoma cruzi tyrosyl tRNA synthetase (TcYRS) SOP; format: functional; conditions: 30 µM
# [9] = molecular target: Chromo domain-containing protein 1 (Saccharomyces cerevisiae (strain ATCC 204508 / S288c) (Baker's yeast)) (UniProt P32657); assay: ScCHD-1 Enzyme Inhibition Assay; format: functional; conditions: 30 µM; also: in the data most compounds retested in dose-response had high values
# Chromo domain-containing protein 1 (Saccharomyces cerevisiae (strain ATCC 204508 / S288c) (Baker's yeast)), sequence (P32657 whole entry, the tested form may be a part): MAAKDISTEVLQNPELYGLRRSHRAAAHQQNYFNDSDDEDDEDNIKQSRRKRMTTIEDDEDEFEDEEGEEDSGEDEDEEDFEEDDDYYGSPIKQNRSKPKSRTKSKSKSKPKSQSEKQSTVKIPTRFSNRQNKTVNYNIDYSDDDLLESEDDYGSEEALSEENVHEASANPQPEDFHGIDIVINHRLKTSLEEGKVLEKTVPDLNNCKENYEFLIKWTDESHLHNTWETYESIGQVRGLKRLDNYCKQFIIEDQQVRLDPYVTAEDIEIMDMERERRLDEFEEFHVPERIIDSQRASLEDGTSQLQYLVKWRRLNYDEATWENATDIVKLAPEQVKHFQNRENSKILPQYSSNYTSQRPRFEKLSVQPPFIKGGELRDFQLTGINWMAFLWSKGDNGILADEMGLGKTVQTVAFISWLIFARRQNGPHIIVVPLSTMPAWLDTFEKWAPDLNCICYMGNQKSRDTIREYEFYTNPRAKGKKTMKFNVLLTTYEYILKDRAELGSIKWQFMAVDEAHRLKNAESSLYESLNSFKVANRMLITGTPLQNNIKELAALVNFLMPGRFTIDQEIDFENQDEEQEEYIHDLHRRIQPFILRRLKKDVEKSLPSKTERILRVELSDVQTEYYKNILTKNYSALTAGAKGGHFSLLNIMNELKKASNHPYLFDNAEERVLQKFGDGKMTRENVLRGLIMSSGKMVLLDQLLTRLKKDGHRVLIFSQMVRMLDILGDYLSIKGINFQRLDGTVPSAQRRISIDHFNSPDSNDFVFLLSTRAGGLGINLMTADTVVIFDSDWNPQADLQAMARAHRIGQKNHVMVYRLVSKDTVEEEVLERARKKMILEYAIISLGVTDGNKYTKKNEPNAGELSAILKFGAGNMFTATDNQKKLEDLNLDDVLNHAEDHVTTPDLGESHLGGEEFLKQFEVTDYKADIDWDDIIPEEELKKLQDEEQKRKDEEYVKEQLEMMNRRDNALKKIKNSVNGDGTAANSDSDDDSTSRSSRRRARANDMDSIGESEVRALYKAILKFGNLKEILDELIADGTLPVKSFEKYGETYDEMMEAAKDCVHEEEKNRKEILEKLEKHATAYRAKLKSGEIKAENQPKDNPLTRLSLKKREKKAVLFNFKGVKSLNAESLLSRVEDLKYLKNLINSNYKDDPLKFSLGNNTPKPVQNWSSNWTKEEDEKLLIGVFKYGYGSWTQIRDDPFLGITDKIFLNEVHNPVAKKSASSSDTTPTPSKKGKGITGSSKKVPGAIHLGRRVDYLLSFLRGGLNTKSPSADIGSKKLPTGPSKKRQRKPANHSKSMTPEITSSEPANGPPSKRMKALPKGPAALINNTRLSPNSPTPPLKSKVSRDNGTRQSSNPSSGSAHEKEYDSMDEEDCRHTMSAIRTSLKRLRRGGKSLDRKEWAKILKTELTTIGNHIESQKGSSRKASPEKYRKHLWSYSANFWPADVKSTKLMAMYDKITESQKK
# Protein translocase subunit SecA (Escherichia coli (strain K12)), sequence (P10408 whole entry): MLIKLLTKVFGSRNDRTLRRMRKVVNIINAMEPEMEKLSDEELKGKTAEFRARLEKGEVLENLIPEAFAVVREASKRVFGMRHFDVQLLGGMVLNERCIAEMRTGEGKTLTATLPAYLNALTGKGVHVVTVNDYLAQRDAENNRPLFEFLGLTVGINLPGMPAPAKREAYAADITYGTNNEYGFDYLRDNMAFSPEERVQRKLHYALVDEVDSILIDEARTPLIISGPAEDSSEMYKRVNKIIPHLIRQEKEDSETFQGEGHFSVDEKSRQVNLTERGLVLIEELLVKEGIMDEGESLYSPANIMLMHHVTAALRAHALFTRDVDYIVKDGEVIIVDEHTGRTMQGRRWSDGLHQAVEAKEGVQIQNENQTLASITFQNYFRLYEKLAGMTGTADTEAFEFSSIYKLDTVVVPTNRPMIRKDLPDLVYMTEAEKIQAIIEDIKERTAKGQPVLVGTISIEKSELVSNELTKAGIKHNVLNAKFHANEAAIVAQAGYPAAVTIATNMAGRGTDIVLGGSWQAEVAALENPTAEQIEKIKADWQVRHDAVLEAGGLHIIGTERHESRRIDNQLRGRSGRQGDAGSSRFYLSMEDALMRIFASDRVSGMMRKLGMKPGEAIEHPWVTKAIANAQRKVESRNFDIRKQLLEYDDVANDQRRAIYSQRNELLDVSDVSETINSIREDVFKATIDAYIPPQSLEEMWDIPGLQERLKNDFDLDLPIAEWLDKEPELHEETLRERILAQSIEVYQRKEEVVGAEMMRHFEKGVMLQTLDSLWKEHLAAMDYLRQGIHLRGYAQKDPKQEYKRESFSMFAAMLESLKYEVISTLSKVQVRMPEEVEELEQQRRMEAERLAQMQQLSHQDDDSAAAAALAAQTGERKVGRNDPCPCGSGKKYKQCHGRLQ
Structure (SMILES),Percent Effect [1] [%],Percent Effect [2] [%],Percent Effect [3] [%],Percent Effect [4] [%],Percent Effect (Trypanosoma cruzi) [%],Percent Effect [5] [%],Percent Effect [6] [%],Percent Effect (Homo sapiens) [%],Percent Effect [7] [%],Percent Effect [8] [%],Percent Effect [9] [%]
Cn1ccnc1CN1CCC2(CC1)CN(CC1CC1)C(=O)CO2,-1.66,0,7.96,-0.145,-0.296,-1.94,0.522,12.5,4.23,8.97,90.8
Cc1cccc(C(=O)NC2CCN(c3cnn(C)c3)C2=O)n1 (stereo not drawn),-4.94,16.2,-3.39,24.3,7.33,23.6,9.36,-7.64,3.23,13.6,-10.2
c1ccc(CN2CC[C@@H]3O[C@@H](COCC4CCOCC4)CC[C@@H]32)nc1,-4.64,10.7,1.98,-3.4,-0.394,2.1,12.4,-2.6,2.13,8.97,-2.41
Cc1noc(C)c1-c1cncc(C2CCCN2Cc2cncnc2)n1 (stereo not drawn),-2.17,2.67,6.8,-2.83,-3.54,1.63,5.55,18.2,4.25,8.97,-6.34
COCc1cc(NCc2cc(F)ccc2F)n2nccc2n1,-3.49,-2.74,-7.06,1.05,-5.68,2.27,5.15,15.9,2.15,7.5,-6.68
CCN1CCN(C(=O)c2cnn(-c3ccccc3Cl)c2)CC1,-4.44,5.41,-8.79,9.91,-2.36,-1.6,1.62,10.3,10.3,13.6,-7.79
CCN1CCN(C(=O)c2nc(C)n(-c3ccccc3Cl)n2)CC1,-9.34,7.89,-2.25,14.9,5.7,2.16,3.81,-16.5,4.43,23.5,-7.33
COc1cccc(-n2c(C)cc(C(=O)O)c2C)c1,-4.92,20.2,-3.83,-8.51,-6.52,2.28,10.7,31.6,-0.493,3.8,-2.26
